What all share (conditions): mRNA level, 48 h; actives raise or lower the signal
Read-out in assay [1]: Glutamate-cysteine ligase catalytic (GCLC), GCLC (gene 2729)
As to the kind of experiment: LTEA_HepaRG_GCLC: Life Technologies and Expression Analysis (LTEA) Assay for Glutamate-cysteine ligase catalytic (GCLC) using HepaRG (AID 2283498). A digest of the protocol:
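Read-out is GCLC transcript level by Fluidigm-based TaqMan qRT-PCR, normalized to three housekeeping genes and fitted in both directions relative to 0.5% DMSO. Human HepaRG cells received chemicals for 48 h, up to 100 uM.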

Read-out in assay [2]: growth arrest and DNA damage 45 (GADD45G), GADD45G (gene 10912)
As to the kind of experiment: LTEA_HepaRG_GADD45G: Life Technologies and Expression Analysis (LTEA) Assay for growth arrest and DNA damage 45 (GADD45G) using HepaRG (AID 2283499). An outline of the steps: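 GADD45G transcript level by qRT-PCR (housekeeping-normalized: ACTB, GAPDH, POLR2A) after 48 h chemical treatment of a single HepaRG lot in serum-free induction medium; eight-point half-log series up to 100 uM in 0.5% DMSO, duplicates, up- or down-regulation scored.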

Read-out in assay [3]: Glutamate-cysteine ligase regulatory (GCLM), GCLM (gene 2730)
Put plainly: LTEA_HepaRG_GCLM: Life Technologies and Expression Analysis (LTEA) Assay for Glutamate-cysteine ligase regulatory (GCLM) using HepaRG (AID 2283500). An outline of the steps: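 Differentiated HepaRG cells exposed 48 h in serum-free induction medium to eight half-log concentrations up to 100 uM (0.5% DMSO). GCLM mRNA by TaqMan qRT-PCR, normalized to ACTB, GAPDH and POLR2A; bidirectional fit versus DMSO.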

Read-out in assay [4]: Heat shock 70 kDa protein 1 (HSPA1A), gene 3303
Put plainly: LTEA_HepaRG_HSPA1A: Life Technologies and Expression Analysis (LTEA) Assay for Heat shock 70 kDa protein 1 (HSPA1A) using HepaRG (AID 2283502). A digest of the protocol: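 Human HepaRG cells in serum-free induction medium were exposed in duplicate for 48 h to 8 half-log concentrations, highest 100 uM, in 0.5% DMSO. HSPA1A mRNA read by TaqMan qRT-PCR, normalized to ACTB, GAPDH, POLR2A, fitted bidirectionally against DMSO.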

Read-out in assay [5]: 3-Hydroxy-3-Methylglutaryl-CoA Synthase 2 (HMGCS2), HMGCS2 (gene 3158)
Put plainly: LTEA_HepaRG_HMGCS2: Life Technologies and Expression Analysis (LTEA) Assay for 3-Hydroxy-3-Methylglutaryl-CoA Synthase 2 (HMGCS2) using HepaRG (AID 2283504). An outline of the steps:
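Readout is HMGCS2 transcript by qRT-PCR, housekeeping-normalised (ACTB/GAPDH/POLR2A) and fitted bidirectionally against 0.5% DMSO. Differentiated HepaRG cells received chemicals 48 h, duplicate wells, eight half-log concentrations topping at 100 uM.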

Read-out in assay [6]: HGF (gene 3082)
Put plainly: LTEA_HepaRG_HGF: Life Technologies and Expression Analysis (LTEA) Assay for Hepatocyte Growth Facto (HGF) using HepaRG (AID 2283505). A digest of the protocol:
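HGF transcript was quantified by TaqMan qRT-PCR against three housekeeping genes after 48 h treatment of HepaRG cells. Exposure ran in duplicate over eight half-log steps topping at 100 uM in 0.5% DMSO vehicle.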

Read-out in assay [7]: Insulin Like Growth Factor 1 (IGF1), IGF1 (gene 3479)
As to the kind of experiment: LTEA_HepaRG_IGF1: Life Technologies and Expression Analysis (LTEA) Assay for Insulin Like Growth Factor 1 (IGF1) using HepaRG (AID 2283506). A digest of the protocol: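 Differentiated HepaRG cells in serum-free induction medium, exposed 48 h in duplicate to 8 half-log concentrations up to 100 uM in 0.5% DMSO. IGF1 mRNA by Fluidigm qRT-PCR, normalised to ACTB, GAPDH and POLR2A.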

Read-out in assay [8]: Intercellular Adhesion Molecule 1 (ICAM1), ICAM1 (gene 3383)
Put plainly: LTEA_HepaRG_ICAM1: Life Technologies and Expression Analysis (LTEA) Assay for Intercellular Adhesion Molecule 1 (ICAM1) using HepaRG (AID 2283507). A digest of the protocol:
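ICAM1 transcript levels measured by qRT-PCR, normalized to three housekeeping genes (ACTB, GAPDH, POLR2A), after 48 h chemical exposure of HepaRG cells. Duplicate eight-point half-log series from 100 uM in 0.5% DMSO; gain or loss fitted against vehicle.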

Read-out in assay [9]: Insulin-like growth factor-binding protein 1 (IGFBP1), IGFBP1 (gene 3484)
As to the kind of experiment: LTEA_HepaRG_IGFBP1: Life Technologies and Expression Analysis (LTEA) Assay for Insulin-like growth factor-binding protein 1 (IGFBP1) using HepaRG (AID 2283508). A digest of the protocol: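 Read-out is qRT-PCR transcript level normalized to three housekeeping genes, fitted in both directions against 0.5% DMSO. Differentiated HepaRG cells received eight half-log concentrations (top 100 uM) in duplicate for 48 h in serum-free induction medium.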

Read-out in assay [10]: Interleukin 6 (IL6), IL6 (gene 3569)
As to the kind of experiment: LTEA_HepaRG_IL6: Life Technologies and Expression Analysis (LTEA) Assay for Interleukin 6 (IL6) using HepaRG (AID 2283509). A digest of the protocol: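 HepaRG, ~100,000 cells/well, 48 h pre-culture; serum-free induction medium; cmpd 8-pt half-log from 100 uM, 0.5% DMSO, duplicate, 48 h. Lysis in RLT, TaqMan qRT-PCR; gain or loss vs DMSO.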

Read-out in assay [11]: Interleukin 6 Receptor (IL6R), IL6R (gene 3570)
Put plainly: LTEA_HepaRG_IL6R: Life Technologies and Expression Analysis (LTEA) Assay for Interleukin 6 Receptor (IL6R) using HepaRG (AID 2283510). A digest of the protocol: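 Differentiated HepaRG cells, plated 48 h, then exposed in duplicate for 48 h in serum-free induction medium to 8 half-log concentrations (top 100 uM, 0.5% DMSO). IL6R mRNA measured by TaqMan qRT-PCR, normalized to ACTB/GAPDH/POLR2A; bidirectional fit vs DMSO.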

Read-out in assay [12]: Potassium channel subfamily K member 1 (KCNK1), KCNK1 (gene 3775)
As to the kind of experiment: LTEA_HepaRG_KCNK1: Life Technologies and Expression Analysis (LTEA) Assay for Potassium channel subfamily K member 1 (KCNK1) using HepaRG (AID 2283511). An outline of the steps: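 Gain or loss of KCNK1 mRNA is the read-out, quantified by qRT-PCR against three housekeeping genes after 48 h chemical treatment of human HepaRG liver cells. Concentrations ran from 100 uM downward in half-log steps, vehicle 0.5% DMSO.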

Read-out in assay [13]: JUN Transcription Factor, JUN (gene 3725)
As to the kind of experiment: LTEA_HepaRG_JUN: Life Technologies and Expression Analysis (LTEA) Assay for JUN Transcription Factor using HepaRG (AID 2283513). A digest of the protocol: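 HepaRG cells, 48 h post-plating, exposed 48 h in serum-free induction medium to 8-point half-log series (top 100 uM, 0.5% DMSO), duplicate; mRNA by qRT-PCR (TaqMan, Fluidigm), normalized to ACTB/GAPDH/POLR2A; bidirectional fit vs DMSO.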

Read-out in assay [14]: Lipase C (LIPC), LIPC (gene 3990)
Put plainly: LTEA_HepaRG_LIPC: Life Technologies and Expression Analysis (LTEA) Assay for Lipase C (LIPC) using HepaRG (AID 2283514). An outline of the steps:
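Read-out is LIPC transcript level by TaqMan qRT-PCR, normalized to three housekeeping genes, after 48 h chemical treatment of human HepaRG liver cells. Curves span eight concentrations topping at 100 uM; activity in either direction scored relative to 0.5% DMSO.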

Read-out in assay [15]: MicroRNA 122 (MIR122), gene 406906
As to the kind of experiment: LTEA_HepaRG_MIR122: Life Technologies and Expression Analysis (LTEA) Assay for MicroRNA 122 (MIR122) using HepaRG (AID 2283516). Also: the transcript read is the microRNA miR-122. A digest of the protocol:
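Differentiated human HepaRG cells in serum-free induction medium exposed 48 h to 8 half-log concentrations from 100 uM in 0.5% DMSO, duplicate. MIR122 quantified by Fluidigm TaqMan qRT-PCR, normalised to ACTB, GAPDH, POLR2A; fold change fitted bidirectionally versus DMSO.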

Read-out in assay [16]: matrix metalloproteinase-10 (MMP10), MMP10 (gene 4319)
As to the kind of experiment: LTEA_HepaRG_MMP10: Life Technologies and Expression Analysis (LTEA) Assay for matrix metalloproteinase-10 (MMP10) using HepaRG (AID 2283517). An outline of the steps: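 Gain or loss of MMP10 mRNA is fitted relative to the 0.5% DMSO vehicle. The human hepatic line HepaRG receives a 48-hour serum-free exposure, in duplicate, with a maximum concentration of 100 uM.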

Read-out in assay [17]: Hypoxia-inducible factor 1-alpha (Homo sapiens) (UniProt Q16665)
Put plainly: LTEA_HepaRG_HIF1A: Life Technologies and Expression Analysis (LTEA) Assay for Hypoxia-inducible factor 1 (HIF1A) Trancription factor using HepaRG (AID 2283503). A digest of the protocol:
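Differentiated HepaRG cells in serum-free induction medium exposed 48 h, in duplicate, to 8-point half-log series from 100 uM in 0.5% DMSO. HIF1A mRNA measured by TaqMan qRT-PCR, normalized to ACTB/GAPDH/POLR2A, fitted bidirectionally versus DMSO.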

Read-out in assay [18]: Keratin 19 (KRT19), KRT19 (gene 3880)
Put plainly: LTEA_HepaRG_KRT19: Life Technologies and Expression Analysis (LTEA) Assay for Keratin 19 (KRT19) using HepaRG (AID 2283512). A digest of the protocol:
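KRT19 transcript measured by TaqMan qRT-PCR, referenced to three housekeeping genes, after HepaRG cells received test chemicals for 48 h. Eight half-log concentrations, top 100 uM, 0.5% DMSO vehicle; increases and decreases both fitted.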

Read-out in assay [19]: Lipoprotein lipase (LPL), LPL (gene 4023)
As to the kind of experiment: LTEA_HepaRG_LPL: Life Technologies and Expression Analysis (LTEA) Assay for Lipoprotein lipase (LPL) using HepaRG (AID 2283515). A digest of the protocol: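 Read-out is LPL transcript level by qRT-PCR, normalized to three housekeeping genes and fitted bidirectionally against the DMSO control. Human HepaRG cells received chemicals for 48 h at up to 100 uM.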

Calls of active or inactive are those of the source. The calls were made as follows: active = hit-call score of the fitted dose curve at least 0.9, where 1 is the maximum; inactive = score below 0.9.

Chain of Hypoxia-inducible factor 1-alpha (Homo sapiens) (Q16665 whole entry, looked up): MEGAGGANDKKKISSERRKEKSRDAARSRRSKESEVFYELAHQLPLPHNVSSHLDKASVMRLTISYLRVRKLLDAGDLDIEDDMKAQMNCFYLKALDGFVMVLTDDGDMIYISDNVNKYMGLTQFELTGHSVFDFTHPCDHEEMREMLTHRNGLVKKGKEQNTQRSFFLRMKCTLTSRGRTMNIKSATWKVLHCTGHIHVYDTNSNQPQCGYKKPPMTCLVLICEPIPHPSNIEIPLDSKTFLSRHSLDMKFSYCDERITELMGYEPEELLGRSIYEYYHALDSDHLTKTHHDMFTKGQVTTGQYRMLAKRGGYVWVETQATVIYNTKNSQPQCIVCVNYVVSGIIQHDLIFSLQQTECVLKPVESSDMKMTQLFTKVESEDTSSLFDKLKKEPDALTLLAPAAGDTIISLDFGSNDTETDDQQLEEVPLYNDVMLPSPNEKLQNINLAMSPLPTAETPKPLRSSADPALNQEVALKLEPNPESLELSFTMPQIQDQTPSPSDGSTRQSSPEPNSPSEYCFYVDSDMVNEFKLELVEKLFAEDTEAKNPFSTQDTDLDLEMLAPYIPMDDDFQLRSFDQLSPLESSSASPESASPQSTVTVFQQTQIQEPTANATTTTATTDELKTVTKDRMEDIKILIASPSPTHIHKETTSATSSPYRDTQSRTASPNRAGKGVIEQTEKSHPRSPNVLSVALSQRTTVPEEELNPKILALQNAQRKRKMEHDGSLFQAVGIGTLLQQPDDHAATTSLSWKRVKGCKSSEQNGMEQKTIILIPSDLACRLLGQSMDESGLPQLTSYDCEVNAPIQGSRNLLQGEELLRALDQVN

With `NNC(=O)c1ccncc1`, the compound was called inactive in [1], in [2], in [3], in assay [4], in assay [5] and in assay [6]. Also, the outcome in [7], in assay [8], in assay [9], in [10], in [11] and in [12] was inactive. The call in [13], in assay [14], in assay [15] and in assay [16] was inactive.

`COc1cc(C(C)C)c2c(c1)S(=O)(=O)N(COc1cc(=O)n3cccc(OCCN4CCCCC4)c3n1)C2=O`: the half-maximal activity concentration (AC50) (commonly the concentration giving half of the maximal activity seen) in assay [1] was 12.5 µM (active); in assay [2], 19.1 µM (active); in assay [4], 19.7 µM (active); in assay [5] it was 20 µM (active); in assay [6] it was 12.5 µM (active); in [10], 12.5 µM (active). The half-maximal activity concentration (AC50) in [18] is 12.5 µM (active); in [19], 21.2 µM (active); in assay [15], 23.4 µM (active); in assay [16], 21.1 µM (active). For the same compound, the outcome in [3], in [17], in assay [7], in assay [8], in assay [9] and in [12] was inactive. Besides, the result in assay [13] was inactive.

Regarding `Cc1ccc(S(=O)(=O)NC(=O)NN2CCCCCC2)cc1`, the result in assay [1], in assay [2], in [3], in assay [4], in assay [5] and in assay [6] was inactive. Also, the result in assay [7], in [8], in [9], in assay [10], in [12] and in assay [13] was inactive. Further, the call in [14], in assay [19], in assay [15] and in assay [16] was inactive.

The values above are taken from PubChem BioAssay (EPA / NIEHS).
